From PubChem BioAssay (NCI)
This is part of a sample that, as a whole, favours compounds with a hit. Of some 83,000 tested, about 20% had one in any assay.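 How to read the values: 0–100, growth inhibition (40 = 60% inhibited); 0, no net growth; -100 to 0, cell death (-40 = 40% of starting cells died; -100 = all dead).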 Activity calls are given as the source filed them. How the source made its calls: active means growth percent below 10; inactive means the rest.

Legend:
Assay in all cases: NCI-60 one-dose screen, 48 h (100 = growth as untreated, 0 = no growth, -100 = all killed)
SK-MEL-2 melanoma = conditions: 10 µM unless noted
EKVX NSCLC = conditions: 10 µM
SN12C renal = conditions: 10 µM unless noted
UO-31 renal = conditions: 10 µM unless noted
TK-10 renal = conditions: 10 µM unless noted
ACHN renal = conditions: 10 µM unless noted
A498 renal = conditions: 10 µM unless noted
CCRF-CEM leukemia = conditions: 10 µM
MOLT-4 leukemia = conditions: 10 µM unless noted

| SMILES | growth (SK-MEL-2 melanoma) | growth (EKVX NSCLC) | growth (SN12C renal) | growth (UO-31 renal) | growth (TK-10 renal) | growth (ACHN renal) | growth (A498 renal) | growth (CCRF-CEM leukemia) | growth (MOLT-4 leukemia) |
| --- | --- | --- | --- | --- | --- | --- | --- | --- | --- |
| COc1ccc2cnc(N)c(C#Cc3cc(C(=O)Nc4ccc(CN5CCN(C)CC5)c(C(F)(F)F)c4)cnc3C)c2c1 | 56.8% (inactive) | 71.8% (inactive) | 50% (inactive) | -71.8% (active) | 27.4% (inactive) | -43.2% (active) | 37.5% (inactive) | 18.7% (inactive) | 23.7% (inactive) |
| CCCCN(CCCC)CCCNc1c2c(nc3ccc(Cl)cc13)CCCC2 | 101% (inactive) | 95.5% (inactive) | 93.2% (inactive) | 72.7% (inactive) | 86.3% (inactive) | 102% (inactive) | – | 98.1% (inactive) | 94.9% (inactive) |
| NC(N)=N/N=C/c1cccc(Br)c1 | 103% (inactive) | 103% (inactive) | 101% (inactive) | 79.5% (inactive) | 100% (inactive) | 108% (inactive) | – | 101% (inactive) | – |
| CCOc1ccccc1/C=N\N=C(N/N=C/c1ccccc1OCC)N/N=C/c1ccccc1OCC | 4.07% (active) | 14.2% (inactive) | 15.4% (inactive) | -8.3% (active) | 27.8% (inactive) | 9.67% (active) | – | 16.7% (inactive) | 27.7% (inactive) |
| COc1ccc(-c2nc(SCC(C)C)nc(Nc3ccc(C)cc3)c2C#N)cc1 | 107% (inactive) | 72.8% (inactive) | 41.3% (inactive) | 59.7% (inactive) | 43.3% (inactive) | 13.6% (inactive) | – | 52.9% (inactive) | – |
| Cc1ccc2c(c1)C(=O)CCS2 | 119% (inactive) | 100% (inactive) | 101% (inactive) | 83.8% (inactive) | 90.8% (inactive) | 107% (inactive) | 82.8% (inactive) | 109% (inactive) | 118% (inactive) |
| CC(=O)/C(=C\c1c(-c2ccccc2)[nH]c2ccccc12)S(=O)(=O)c1ccccc1 | -27.9% (active) | 27.9% (inactive) | 5.37% (active) | 14% (inactive) | 10.2% (inactive) | 28.2% (inactive) | 41.4% (inactive) | – | -35.5% (active) |
| N=C(N)c1ccc(-c2ccc(-c3cc(Cl)cc(Cl)c3)s2)cc1 | -46.1% (active) | -72% (active) | -77% (active) | -77.5% (active) | -74.8% (active) | -94.4% (active) | -94.6% (active) | -67.1% (active) | -50.3% (active) |
| Nc1ccc(N=Nc2ccccc2)c2cc(S(=O)(=O)O)ccc12 | 91.1% (inactive) | 105% (inactive) | 108% (inactive) | 86.7% (inactive) | 92.9% (inactive) | 104% (inactive) | – | 99.9% (inactive) | 106% (inactive) |
| NNC(=S)N1N=C(c2cc3ccccc3o2)CC1c1c[nH]c2ccccc12 (stereo unspecified) | 60.1% (inactive) | 35.2% (inactive) | 56.9% (inactive) | 24% (inactive) | 80.1% (inactive) | 24% (inactive) | 90.2% (inactive) | 7.46% (active) | 10.2% (inactive) |
| Cc1cc2c(-c3nc4ccccc4n3C)c(O)c(O)cc2c(O)c1-c1c(C)cc2c(-c3nc4ccccc4n3C)c(O)c(O)cc2c1O | 37.2% (inactive) | 56.8% (inactive) | 35.2% (inactive) | 76.3% (inactive) | 57.1% (inactive) | 89.1% (inactive) | 28.5% (inactive) | 20.5% (inactive) | 26.7% (inactive) |
| CCOC(=O)C1=NN(c2ccccc2)C2=NC(=O)/C(=C\c3cn(-c4ccccc4)nc3-c3cc4ccccc4o3)C(=O)N12 | 99.3% (inactive) | 90.2% (inactive) | 94.3% (inactive) | 68.5% (inactive) | 161% (inactive) | 94.8% (inactive) | 112% (inactive) | 95.8% (inactive) | 96.3% (inactive) |
| COC(=O)/C=C/c1cc(O)c2oc(-c3ccc(O)c(O)c3)c(C(=O)OC)c2c1 | 43% (inactive) | 49.7% (inactive) | 34.4% (inactive) | 22.6% (inactive) | 46.7% (inactive) | 30.2% (inactive) | 18.2% (inactive) | 3.32% (active) | 19.2% (inactive) |
| COc1ccc(-c2cn3ccnc3c(-c3ccc4ncn(C5CCCCC5)c4c3)n2)cc1 | 5.74% (active) | 43.4% (inactive) | 36.4% (inactive) | 38.5% (inactive) | 81.5% (inactive) | 39% (inactive) | -12.3% (active) | 6.73% (active) | 17.2% (inactive) |
| Ic1ccc(SSc2ccc(I)cc2)cc1 | 105% (inactive) | 99.9% (inactive) | 71.3% (inactive) | 60.5% (inactive) | 84.4% (inactive) | 113% (inactive) | – | 17% (inactive) | 32% (inactive) |
| O=C(CCCC(=O)Nc1ccc(Cn2nnc3cc(Cl)c(Cl)cc32)cc1)Nc1ccc(CN2N=NC3C=C(Cl)C(Cl)=CC32)cc1 (stereo unspecified) | 87.7% (inactive) | 75.6% (inactive) | 89.9% (inactive) | 50.4% (inactive) | 107% (inactive) | 83.8% (inactive) | 78.3% (inactive) | 68.1% (inactive) | 83.2% (inactive) |
| CCC(C)(C)c1ccc(OCCCCCCN2CCN(c3ccc(C)c(Cl)c3)CC2)cc1 | 104% (inactive) | 83% (inactive) | 92.3% (inactive) | 64.5% (inactive) | 110% (inactive) | 91.3% (inactive) | – | -43.1% (active) | 98.3% (inactive) |
| O=c1oc2ccc3ccccc3c2cc1-c1ccnc2[nH]c(=S)[nH]c(=O)c12 | 104% (inactive) | 101% (inactive) | 93.1% (inactive) | 66.5% (inactive) | 143% (inactive) | 107% (inactive) | 107% (inactive) | 82.6% (inactive) | 87.4% (inactive) |

| SMILES | growth (SK-MEL-2 melanoma) | growth (EKVX NSCLC) | growth (SN12C renal) | growth (UO-31 renal) | growth (TK-10 renal) | growth (ACHN renal) | growth (A498 renal) | growth (CCRF-CEM leukemia) | growth (MOLT-4 leukemia) |
| --- | --- | --- | --- | --- | --- | --- | --- | --- | --- |
| COc1ccc(-c2nc(N)n(C(=S)Nc3ccccc3)n2)cc1 | 101% (inactive) | 96.3% (inactive) | 100% (inactive) | 74.2% (inactive) | 113% (inactive) | 97.9% (inactive) | – | 98.7% (inactive) | 98.5% (inactive) |
| COc1ccc(CN2C(=O)/C(=C\C(=O)c3ccc(OCCN4CCCC4)cc3)c3ccccc32)cc1 | 103% (inactive) | 96.4% (inactive) | 49.8% (inactive) | 56.5% (inactive) | 109% (inactive) | 69.9% (inactive) | 88.8% (inactive) | 2.08% (active) | 5.57% (active) |
| CC1=NN(c2cccc(Cl)c2)C(=O)/C1=C\c1cn(-c2nc(N3CCOCC3)nc(N3CCOCC3)n2)c2ccccc12 | 110% (inactive) | 105% (inactive) | 104% (inactive) | 83.3% (inactive) | 93.4% (inactive) | 103% (inactive) | 116% (inactive) | 100% (inactive) | 106% (inactive) |
| Cc1nnc(-c2cc3c(ccc4ccccc43)oc2=O)c2cn(-c3ccc(Cl)cc3)nc12 | 95.4% (inactive) | 84% (inactive) | 99.5% (inactive) | 66.2% (inactive) | 151% (inactive) | 97.5% (inactive) | 103% (inactive) | 74.1% (inactive) | 75.4% (inactive) |
| C[C@@H](c1ccc2c(c1)[nH]c1ccc(Cl)cc12)c1nc2ccccc2[nH]1 | 108% (inactive) | 92.6% (inactive) | 89.6% (inactive) | 56.6% (inactive) | 136% (inactive) | 96.5% (inactive) | 111% (inactive) | – | 92.4% (inactive) |
| COc1ccc2c(c1)/C(=C1/S/C(=N/c3nnc(C)s3)NC1=O)C(=O)N2Cc1ccc(Br)cc1 | 25.6% (inactive) | 31.8% (inactive) | 43.4% (inactive) | 42.6% (inactive) | 35% (inactive) | 36.2% (inactive) | 4.62% (active) | 21.2% (inactive) | 20.7% (inactive) |
| COc1cc(/C=C/C(=O)/C=C(/C=C/c2ccc(OC(C)=O)c(OC)c2)OB(F)F)ccc1OC(C)=O | 86.9% (inactive) | 76.1% (inactive) | 42.3% (inactive) | 47% (inactive) | 80.7% (inactive) | 26.5% (inactive) | – | 1.09% (active) | 3.59% (active) |
| [2H]c1nc(=Nc2cc(NC(=O)C=C)c(N(C)CCN(C)C)cc2OC)[nH]c(-c2cn(C([2H])([2H])[2H])c3ccccc23)c1[2H] | 55.8% (inactive) | 39.7% (inactive) | 35.3% (inactive) | 24.2% (inactive) | 26.8% (inactive) | 23.3% (inactive) | – | 18.4% (inactive) | – |
| C=CCNC(=S)NNc1ccc([N+](=O)[O-])cn1 | 94.4% (inactive) | 99.9% (inactive) | 100% (inactive) | 83.7% (inactive) | 104% (inactive) | 104% (inactive) | – | 71.2% (inactive) | 99.4% (inactive) |
| COc1ccccc1Nc1nnc(COc2ccc(CNC(=O)CCCC/C=C/C(C)C)cc2OC)o1 | 102% (inactive) | 85% (inactive) | 105% (inactive) | 75.2% (inactive) | 103% (inactive) | 95.7% (inactive) | 103% (inactive) | 92% (inactive) | 76.7% (inactive) |
| CCOC(=O)NNc1[nH]c(-c2ccc(OC)cc2)cc1C#N | 105% (inactive) | 102% (inactive) | 94.7% (inactive) | 87.8% (inactive) | 92.7% (inactive) | 81.2% (inactive) | – | 7.58% (active) | 8.55% (active) |
| C=CCSc1nnc(COc2ccc3c(C)c(Cc4ccccc4)c(=O)oc3c2C)o1 | 95.9% (inactive) | 108% (inactive) | 95.2% (inactive) | 80% (inactive) | 109% (inactive) | 97.5% (inactive) | – | 95.1% (inactive) | – |
| CC[C@H](Nc1ncnc2nc[nH]c12)c1nc2cccc(NCc3ccc(C(=O)NO)nc3)c2c(=O)n1-c1ccccc1 | 55.6% (inactive) | 77.1% (inactive) | 38.9% (inactive) | 87.1% (inactive) | 58.9% (inactive) | 97% (inactive) | 54.2% (inactive) | 19.6% (inactive) | 15% (inactive) |
| O=C(/C=C/c1cccc(O)c1)c1cccc(-n2cc(-c3ccc(Cl)cc3)[nH]c2=O)c1 | -45.5% (active) | 1.79% (active) | -47% (active) | -78.3% (active) | 0.394% (active) | -80.6% (active) | 61.7% (inactive) | -4.75% (active) | -29% (active) |
| COC1=C(OC)C(=O)c2ccccc2C1=O | 107% (inactive) | 97.8% (inactive) | 108% (inactive) | 78.6% (inactive) | 115% (inactive) | 92% (inactive) | – | 61.6% (inactive) | – |
| COC(=O)Nc1nc2ccc(C(=O)c3ccccc3N(C)C3COC3)cc2[nH]1 | 24.2% (inactive) | 53.6% (inactive) | 44.1% (inactive) | 39.9% (inactive) | 59.5% (inactive) | 40.5% (inactive) | 9.85% (active) | 8.11% (active) | 30.3% (inactive) |
| COc1ccc2oc(=O)cc(CN3C(=O)S/C(=C\c4ccc(Cl)cc4)C3=O)c2c1 | 106% (inactive) | 93% (inactive) | 108% (inactive) | 83.4% (inactive) | 108% (inactive) | 105% (inactive) | – | 86.5% (inactive) | 89.2% (inactive) |
| Cc1ccc(CC(=O)O)c(C)c1 | 95.5% (inactive) | 109% (inactive) | 99.4% (inactive) | 91.4% (inactive) | 88.3% (inactive) | 110% (inactive) | – | 101% (inactive) | 105% (inactive) |
